Laboratory results from ChEMBL document CHEMBL4513216, “Probing the Open Global Health Chemical Diversity Library for Multistage-Active Starting Points for Next-Generation Antimalarials” (ACS Infect Dis, 2020).
Screen size: about 69,000 compounds; about 8,600 (12%) showed an effect of 50% or more. The sample holds strong results, similar compounds and a random draw of the others, so the mix is not that of the screen.

System: Plasmodium berghei
Assay: Screen against P. berghei liver stage (PbLuc), transformed with Luciferase, at 10uM
Type: functional, HepG2
Conditions: tested at 10 uM

Compound	INHIBITION [%]
CCN(CCO)C[C@@H]1CN(C(=O)c2ccc(C)s2)C[C@@H]1CO	59.4
Cc1cc(C(=O)N2CCCC(n3cncn3)C2)on1 (stereo not drawn)	-23.9
Cn1cc(CN2CCOCC3(CCN(C4CCOCC4)C3)C2)cn1 (stereo not drawn)	11.6
O=S(=O)(N1CCC(n2cccc2)CC1)N1CCCC1c1ccco1 (stereo not drawn)	66.1
O=C1CNc2ncnc(Nc3cccc(Cn4cccn4)c3)c2N1	46.1
CCOC[C@@H]1CCC[C@]12CN(S(=O)(=O)c1cn(C)cn1)CCO2	35.5
Nc1no[n+]([O-])c1C(=O)NCc1ccco1	5.7
CCc1ccc(CCC(=O)N2CCOCC2c2ncon2)cc1 (stereo not drawn)	27.9
CC(=O)N1C[C@H](c2cc(O)nc(C)n2)[C@@H](c2ccccc2F)C1	12.45
COCCN1CCC2(CC1)CC(NC(=O)C1CC1)c1ccccc1O2 (stereo not drawn)	16.1
CC1(C)CC(CN2CCC3(CCC(=O)N(C4CCC4)C3)CC2)CCO1 (stereo not drawn)	6.27
CC(=O)N[C@@H]1Cc2ccccc2[C@H]1Nc1ccncn1	67.5
Cc1cccc2c1nc1n2[C@@H](CNC2CCCCC2)COC1	51
O=C(N[C@@H]1CN(C2CCCC2)C[C@@H]2CCCO[C@@H]21)c1cnccn1	-45.5
Cn1cc(C(=O)N2CCN(Cc3ccsc3)CC2)cn1	-2.825
Clc1ccc(C(CNCc2cccnc2)n2cccn2)cc1 (stereo not drawn)	-4.56
CC(C)NC(=O)Nc1cccc2c1CCN(S(C)(=O)=O)C2	45.7
Cc1ccc(CN2C[C@H](N3CCOCC3)[C@@H]3OCCC[C@@H]32)o1	-22.1
Cc1cnc(CCNc2cccc(CC3CCCNC3)n2)s1 (stereo not drawn)	41.5
Cc1ccc(NC(=O)N2CCCC(O)C2)c(Br)c1 (stereo not drawn)	-86.5
CCN1CC2(CC1=O)CN(Cc1cccs1)CCN(C(=O)C(C)C)C2 (stereo not drawn)	-9.76
CN(C(=O)C1CCOCC1)[C@@H]1CCC[C@@H](N2CCOCC2)[C@@H]1O	38.2

Compound	INHIBITION [%]
Cc1ccc(N2CCC3(CC2)CC(OCC(=O)N(C)C)CO3)nn1 (stereo not drawn)	29
Cc1cnc(N2CCN3C[C@H](OCc4ccccn4)C[C@H]3C2)nc1	42.3
CC(C)C(=O)N1CCN(C(=O)c2cscn2)[C@H]2CS(=O)(=O)C[C@H]21	26.8
CCN(CC)CC(=O)Nc1ccc(-n2ccc(C(N)=O)n2)cc1	50.2
Cc1c(F)cccc1S(=O)(=O)NCCN	4.3
c1cnc2c(c1)cc([C@H]1CCCO1)n2CCN1CCOCC1	30.1
Cc1nc(CN(C)C2CCN(CC(=O)N3CCOCC3)C2)no1 (stereo not drawn)	17.3
CN(C)C(=O)[C@@H]1C[C@@H]2CCN(Cc3nccs3)C[C@@H]2O1	19.9
Cn1c(CN2CCCC2)nnc1C1CCCN(C(=O)CN2CCCC2)C1 (stereo not drawn)	21.2
Cc1noc(Cl)c1CCC(=O)N1CCN(c2ccccc2)CC1	26.5
CCC(CO)NCc1ccc(-c2ccccc2F)o1 (stereo not drawn)	73.5
COCCCN1CCCC1c1noc(C2CC2)n1 (stereo not drawn)	2.97
N#Cc1ncn(CCC(=O)Nc2cccc(Cl)c2)n1	39.5
Cc1nc(CNCC(C)c2nc3ccccc3o2)cs1 (stereo not drawn)	20
Cc1cnn(CC(C)NCc2ccc(C#N)cc2)c1 (stereo not drawn)	32.8
CCc1ccc(C(=O)N2C[C@@H]3COC[C@@H](C(=O)NC)[C@@H]3C2)cc1	6.83
CC(C)C(=O)N1Cc2ccccc2CC2(CCCN2C)C1 (stereo not drawn)	37.5
c1ncn(CC2CN(Cc3csc(C4CCCC4)n3)CCO2)n1 (stereo not drawn)	58.3
Fc1ccc(CN2CCCC(Cn3cncn3)C2)c2ncccc12 (stereo not drawn)	-44.8
Cc1ccc(CN(CCCN2CCOCC2)Cc2cncn2C)o1	30.4
CC(C)N1CCO[C@H]2CN(C(=O)c3ccoc3)C[C@H]21	38.7
Cc1nc(-n2nc(-c3cccs3)cc2N)[nH]c(=O)c1C	50.9

Compound	INHIBITION [%]
COc1cc(CNCC2CN(C3CC3)CCO2)cc(OC)c1 (stereo not drawn)	-18.3
Cc1nc(CCN)cc(N2CCOc3ccc(Cl)cc3C2)n1	-43.5
CC(C)Nc1nc2c(cc1C(=O)O)CCN(Cc1ccsc1)CC2	21.4
CCOc1ccccc1CN1CCc2nc3ccsc3c(=O)n2CC1	49.6
CC(C)c1nn(C)c(N(C)C)c1CNC1CCOc2c(F)cccc21 (stereo not drawn)	-12.5
Cc1cc(N2CCN(C(=O)Cc3ccc4c(c3)OCO4)CC2)cc(C)n1	52.2
CSCCc1nc(-c2ccc3c(c2)OCO3)n(C)n1	25.9
CN(C)c1nc2ncc(Cl)cc2cc1C#N	-8.35
Cc1ccc2c(c1)[C@@H](CC(=O)N(C)C)CCO2	14.5
Nc1nc2c(c(N3CCCC(OCc4ccccn4)C3)n1)CCNCC2 (stereo not drawn)	59.4
CC(=O)Nc1nc(CN(C)CC2CCCN2c2cccnn2)cs1 (stereo not drawn)	51.7
CN(C)[C@H]1CCN(c2nc(C(C)(C)C)nc3c2cnn3C)C1	9.35
CN(CCCO)C(=O)c1ccc2c(c1)nc(N1CC[C@H](O)C1)n2C	-17.7
Cc1nc(-c2ccccc2)sc1CSC(C)C(N)=O (stereo not drawn)	-48.3
CCN(C)c1ncnc2c1CCN(Cc1ccc(OC)cc1)CC2	34.1
CC(C)NC(=O)N1C[C@@H]2C[C@H](C(=O)NCc3ccccc3)[C@H](C1)O2	18.2
Cn1nc(C(=O)NC2(c3ccccc3)CCC2)ccc1=O	-4.35
OC1CCN(c2ccnc(NCCc3ccccc3Cl)n2)C1 (stereo not drawn)	93.6
CS(=O)(=O)c1cccc(C(=O)NCCCN2CCc3ccccc3C2)c1	56.4
COc1cc(CNC(C)c2ccc(F)c(F)c2)cc2c1OCCO2 (stereo not drawn)	66.7
O=C(c1c[nH]cn1)N1CCC(F)(F)C2(CCN(c3cccc(F)c3)C2)C1 (stereo not drawn)	21.7
O=C1CCN(CCCS(=O)(=O)c2ccc(Cl)cc2)CCN1	20.6

Compound	INHIBITION [%]
CC(C)(C)c1n[nH]c(C2CN(C(=O)CCc3ccco3)CCO2)n1 (stereo not drawn)	18.15
Cc1ccnc(C2CN(Cc3ccc(-c4ccccc4C(=O)O)o3)C2)n1	14.35
CCC(C#N)NC(=O)c1sccc1OC (stereo not drawn)	26.4
Cc1nnc(CN2C[C@H](NC(=O)C3CCOCC3)[C@@H](C(C)C)C2)s1	90.2
COc1ccccc1CCC(=O)N1CCCC(OCc2cccnc2)C1 (stereo not drawn)	25.8
COCC(=O)N1CCC2(CCN(Cc3ccccn3)CC2)CC1	56.9
Cc1cc(C)n(C2CN(CC(=O)N(C)Cc3ccsc3)C2)n1	75.7
COCc1nn(CC2CC2)c2c1CN(Cc1cncn1C)CC2	-88.6
c1cncc(COC[C@@H]2CCC[C@]23CNCCO3)c1	22.2
CCOc1ccc(C(=O)CCC(=O)NCc2csc(N)n2)cc1C	56.1
Cc1nc(CN2CCCC2Cn2cncn2)no1 (stereo not drawn)	34.95
O=S(=O)(C1CC1)N1CC[C@H]2OCC[C@@]2(COc2ncccc2F)C1	-58.9
O=C(NCc1cc(C2CC2)n(C2CCCC2)n1)C1CC1	44.4
COc1ccc(CNC[C@H]2COCc3nc4cccnc4n32)cc1	6.55
NCCn1nc(C2CCN(Cc3ccc(Cl)c(Cl)c3)C2)c2nccnc21 (stereo not drawn)	71.1
NC(=O)c1c(-c2ccc(Cl)cc2Cl)csc1NC(=O)CCC(=O)O	44.9
COCCN1CCC2(CCCN(C(=O)c3cncn3C)C2)CC1	49.7
Cn1cc(C(=O)NC[C@H]2OC[C@@H]3CCN(C4CCOCC4)C[C@@H]32)cn1	45.8
CN(CC(O)C(F)(F)F)C(=O)Nc1cccc(Cn2cccn2)c1 (stereo not drawn)	13.8
Cn1ccnc1SCCNc1cc(N2CCOCC2)ncn1	-7.85
CCn1nc(C)c(NC(=O)CN2CC[C@H](CO)[C@@H](O)C2)c1C	10.6
CC(c1ccc(Cl)cc1)N1CCN(CCS(C)(=O)=O)CC1 (stereo not drawn)	48.5

Compound	INHIBITION [%]
COCC1c2nnn(C)c2CCN1C(=O)CCc1cccc(OC)c1 (stereo not drawn)	52.1
Cn1cc(C(=O)N2CC[C@@H]3[C@@H]2CCN3Cc2cccnc2)cn1	10.8
O=C(c1ccccc1O)N1CCN(C(=O)C2CCC2)CC1	-14.3
O=C(NCC1CCCO1)c1c(-n2cnnn2)sc2c1CCC2 (stereo not drawn)	-1.58
CCCn1c(C)c(CC(=O)NCC(N)=O)c2c1CC(C)(C)CC2=O	-13.3
CNS(=O)(=O)c1ccc(CNC(=O)c2c(C)oc(C)c2C)cc1	-6.14
Cc1nc(-c2nnc[nH]2)sc1C(=O)N1CCCC1c1ccsc1 (stereo not drawn)	72.5
CC1(C(=O)N2CCOCC2)CN(Cc2ccccn2)CCO1 (stereo not drawn)	44.4
O=C1CN(C(=O)CN(CC2CCC2)CC(F)(F)F)CCN1	31
Cc1cc(CN2CCOC(C)(C(=O)N3CCOCC3)C2)no1 (stereo not drawn)	0.301
COCCNC(=O)CCN1C(=O)CC2(CCCC2)C1=O	29
CN1CCN(C[C@@H]2CN(C3Cc4ccccc4C3)C[C@@H]2CO)CC1	8.51
O=C(O)c1ccnc(SCC(=O)c2ccccc2)c1	9.55
OC(CN1CCN(Cc2cc(F)cc(F)c2)CC1)C1CC1 (stereo not drawn)	5.85
CCC(C(=O)N(C)Cc1cc(-c2ccccc2)n[nH]1)n1cccn1 (stereo not drawn)	5.11
Cc1c[nH]nc1C1CCCCN1C(=O)CCn1nccc1C (stereo not drawn)	57.5
CNC(=O)c1cn[nH]c1C1(C)CCCN(Cc2ccccn2)C1 (stereo not drawn)	17.1
Cc1csc2ncc(-c3ccnc(N4CCCC4)n3)c(=O)n12	-71.6
Cc1cccc(N(CC(=O)N2CCCCC2)Cc2ccno2)c1	36.2
Cc1cnn(CC2CCCCN2CCS(C)(=O)=O)c1 (stereo not drawn)	17.4
